# Data published in article PMC7862700, “An all-to-all approach to the identification of sequence-specific readers for epigenetic DNA modifications on cytosine”.
# Legend:
# Assay in all cases: DAPPL (digital affinity profiling via proximity ligation, sequencing); 10 mM Tris-HCl pH 7.5, 50 mM NaCl, 1 mM DTT, 4% glycerol, room temperature, 30 min; GST-TFs on glutathione beads, 16-mer random dsDNA library, 0.1% formaldehyde crosslink after washing; high values mean tight binding
# Settings in all cases: protein: recombinant; tags: N-terminal GST; dsDNA, one strand shown
# [1] = target: T1, FLI1 (Homo sapiens, UniProt Q01543 1-452)
# T1 sequence: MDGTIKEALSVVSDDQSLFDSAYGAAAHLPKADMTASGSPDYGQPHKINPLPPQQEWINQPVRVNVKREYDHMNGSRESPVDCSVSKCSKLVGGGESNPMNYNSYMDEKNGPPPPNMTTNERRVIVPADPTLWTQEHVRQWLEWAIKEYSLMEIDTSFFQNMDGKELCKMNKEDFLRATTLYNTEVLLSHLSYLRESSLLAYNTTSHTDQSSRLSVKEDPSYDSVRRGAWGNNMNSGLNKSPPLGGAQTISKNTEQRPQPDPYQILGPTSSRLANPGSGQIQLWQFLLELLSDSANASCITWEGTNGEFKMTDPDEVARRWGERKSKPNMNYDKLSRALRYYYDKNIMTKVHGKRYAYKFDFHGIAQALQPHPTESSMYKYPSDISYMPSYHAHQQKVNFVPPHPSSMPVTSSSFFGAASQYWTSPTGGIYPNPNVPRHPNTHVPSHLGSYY
# Summary of the method: (§1)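 Binding signal is defined as a hexamer's read frequency for one factor over its frequency for the tag-only sample. To obtain reads, GST-fused human transcription factors were expressed in yeast, captured on glutathione beads, barcoded with DNA and pooled with that sample. Pools met 200 nmole of a 16-mer random double-stranded DNA library in Tris/NaCl/DTT/glycerol buffer for 30 min at room temperature before washing, 0.1% formaldehyde crosslinking, proximity ligation (BsaI/T4 ligase, 1 h, 37 °C), PCR and Illumina NextSeq500 sequencing.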
# [2] = target: T2, ELK1 (Homo sapiens, UniProt P19419 1-428)
# T2 sequence: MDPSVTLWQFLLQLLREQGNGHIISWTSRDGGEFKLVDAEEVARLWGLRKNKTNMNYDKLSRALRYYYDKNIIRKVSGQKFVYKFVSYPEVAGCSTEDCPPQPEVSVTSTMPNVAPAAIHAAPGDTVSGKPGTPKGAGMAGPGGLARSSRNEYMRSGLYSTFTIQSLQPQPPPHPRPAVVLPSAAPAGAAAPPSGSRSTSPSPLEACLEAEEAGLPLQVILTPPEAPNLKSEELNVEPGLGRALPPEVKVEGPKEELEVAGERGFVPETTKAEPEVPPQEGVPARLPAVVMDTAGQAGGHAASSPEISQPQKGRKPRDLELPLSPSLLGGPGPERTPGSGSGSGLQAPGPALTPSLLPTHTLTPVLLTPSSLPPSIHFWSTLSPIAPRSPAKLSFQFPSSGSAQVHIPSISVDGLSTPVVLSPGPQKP
# Summary of the method: as §1
# [3] = target: T3, GABPA (Homo sapiens, UniProt Q06546 1-454)
# T3 sequence: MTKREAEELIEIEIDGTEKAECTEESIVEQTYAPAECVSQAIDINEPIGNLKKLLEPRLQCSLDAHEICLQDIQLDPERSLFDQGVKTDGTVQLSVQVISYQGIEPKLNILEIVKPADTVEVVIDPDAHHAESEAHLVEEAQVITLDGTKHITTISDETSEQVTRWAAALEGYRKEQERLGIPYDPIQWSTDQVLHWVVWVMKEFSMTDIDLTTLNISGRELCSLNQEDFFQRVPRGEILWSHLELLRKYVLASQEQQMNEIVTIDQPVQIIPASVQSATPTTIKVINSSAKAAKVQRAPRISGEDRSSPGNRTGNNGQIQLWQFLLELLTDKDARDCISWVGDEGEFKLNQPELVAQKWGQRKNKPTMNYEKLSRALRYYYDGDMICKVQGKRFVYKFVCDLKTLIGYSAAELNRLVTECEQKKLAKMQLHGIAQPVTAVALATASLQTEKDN
# Summary of the method: as §1
# [4] = target: T4, ERG (Homo sapiens, UniProt P11308 1-479)
# T4 sequence: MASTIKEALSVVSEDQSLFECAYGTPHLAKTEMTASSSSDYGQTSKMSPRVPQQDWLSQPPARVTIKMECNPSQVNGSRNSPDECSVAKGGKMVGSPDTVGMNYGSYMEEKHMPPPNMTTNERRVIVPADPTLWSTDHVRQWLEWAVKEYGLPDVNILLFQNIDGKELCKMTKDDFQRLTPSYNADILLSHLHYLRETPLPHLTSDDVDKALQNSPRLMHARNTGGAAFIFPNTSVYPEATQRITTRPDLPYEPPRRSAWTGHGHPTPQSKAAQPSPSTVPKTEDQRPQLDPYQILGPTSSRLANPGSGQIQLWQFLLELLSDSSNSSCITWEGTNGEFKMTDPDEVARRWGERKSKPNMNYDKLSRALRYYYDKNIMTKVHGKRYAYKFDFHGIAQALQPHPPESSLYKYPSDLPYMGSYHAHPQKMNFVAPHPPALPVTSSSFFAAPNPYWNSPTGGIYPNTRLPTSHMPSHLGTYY
# Summary of the method: as §1
# [5] = target: ELF1 (Homo sapiens, UniProt P32519 1-619)
# Summary of the method: as §1
# [6] = target: T5, EHF (Homo sapiens, UniProt Q9NZC4 1-300)
# T5 sequence: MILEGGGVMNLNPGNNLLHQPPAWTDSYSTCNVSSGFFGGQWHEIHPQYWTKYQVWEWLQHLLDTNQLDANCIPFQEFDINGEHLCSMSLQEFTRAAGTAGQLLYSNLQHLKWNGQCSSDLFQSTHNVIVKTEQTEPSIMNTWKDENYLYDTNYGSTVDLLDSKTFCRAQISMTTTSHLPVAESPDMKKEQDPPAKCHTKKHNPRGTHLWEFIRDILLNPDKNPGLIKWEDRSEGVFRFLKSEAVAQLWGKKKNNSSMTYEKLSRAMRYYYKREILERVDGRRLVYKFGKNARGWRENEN
# Summary of the method: as §1
# [7] = target: SPI1 (Homo sapiens, UniProt P17947 1-270)
# Summary of the method: as §1
# [8] = target: SPIB (Homo sapiens, UniProt Q01892 1-262)
# Summary of the method: as §1
# [9] = target: T6, ELK3 (Homo sapiens, UniProt P41970 1-407)
# T6 sequence: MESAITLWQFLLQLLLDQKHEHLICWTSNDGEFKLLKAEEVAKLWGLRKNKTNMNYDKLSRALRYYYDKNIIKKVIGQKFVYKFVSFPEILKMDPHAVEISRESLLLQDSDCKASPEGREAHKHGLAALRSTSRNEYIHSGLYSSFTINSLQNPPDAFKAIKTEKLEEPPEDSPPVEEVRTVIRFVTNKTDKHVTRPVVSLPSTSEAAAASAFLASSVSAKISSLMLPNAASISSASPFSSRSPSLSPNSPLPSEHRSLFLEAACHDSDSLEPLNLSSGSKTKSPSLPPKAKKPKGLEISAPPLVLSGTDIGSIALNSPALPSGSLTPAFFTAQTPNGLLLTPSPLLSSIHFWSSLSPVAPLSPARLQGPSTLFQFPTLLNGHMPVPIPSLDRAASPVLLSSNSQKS
# Summary of the method: as §1
# [10] = target: ETV5 (Homo sapiens, UniProt P41161 1-510)
# Summary of the method: as §1
# Sequence of ETV5 (P41161 whole entry): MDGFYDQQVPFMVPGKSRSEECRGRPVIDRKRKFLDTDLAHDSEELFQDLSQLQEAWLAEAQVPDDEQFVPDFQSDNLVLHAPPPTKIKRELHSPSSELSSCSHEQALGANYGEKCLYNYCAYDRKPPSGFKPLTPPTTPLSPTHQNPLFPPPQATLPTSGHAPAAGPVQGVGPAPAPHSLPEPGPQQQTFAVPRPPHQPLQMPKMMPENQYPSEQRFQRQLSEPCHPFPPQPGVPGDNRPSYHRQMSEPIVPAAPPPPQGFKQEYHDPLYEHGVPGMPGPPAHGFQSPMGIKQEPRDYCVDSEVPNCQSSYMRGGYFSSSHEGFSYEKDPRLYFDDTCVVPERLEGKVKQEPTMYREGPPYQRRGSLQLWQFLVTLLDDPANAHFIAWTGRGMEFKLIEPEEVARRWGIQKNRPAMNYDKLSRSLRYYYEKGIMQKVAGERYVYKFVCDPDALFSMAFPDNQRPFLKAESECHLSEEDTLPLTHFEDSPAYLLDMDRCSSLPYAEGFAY
# Sequence of SPIB (Q01892 whole entry): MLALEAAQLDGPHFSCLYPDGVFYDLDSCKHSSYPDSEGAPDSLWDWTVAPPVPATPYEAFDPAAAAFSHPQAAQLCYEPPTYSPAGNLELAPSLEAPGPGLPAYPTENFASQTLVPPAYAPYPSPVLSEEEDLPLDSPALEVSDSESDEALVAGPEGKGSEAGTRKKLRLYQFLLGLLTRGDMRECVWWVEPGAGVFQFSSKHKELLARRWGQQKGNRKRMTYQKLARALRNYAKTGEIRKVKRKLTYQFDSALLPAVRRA
# Sequence of ELF1 (P32519 whole entry): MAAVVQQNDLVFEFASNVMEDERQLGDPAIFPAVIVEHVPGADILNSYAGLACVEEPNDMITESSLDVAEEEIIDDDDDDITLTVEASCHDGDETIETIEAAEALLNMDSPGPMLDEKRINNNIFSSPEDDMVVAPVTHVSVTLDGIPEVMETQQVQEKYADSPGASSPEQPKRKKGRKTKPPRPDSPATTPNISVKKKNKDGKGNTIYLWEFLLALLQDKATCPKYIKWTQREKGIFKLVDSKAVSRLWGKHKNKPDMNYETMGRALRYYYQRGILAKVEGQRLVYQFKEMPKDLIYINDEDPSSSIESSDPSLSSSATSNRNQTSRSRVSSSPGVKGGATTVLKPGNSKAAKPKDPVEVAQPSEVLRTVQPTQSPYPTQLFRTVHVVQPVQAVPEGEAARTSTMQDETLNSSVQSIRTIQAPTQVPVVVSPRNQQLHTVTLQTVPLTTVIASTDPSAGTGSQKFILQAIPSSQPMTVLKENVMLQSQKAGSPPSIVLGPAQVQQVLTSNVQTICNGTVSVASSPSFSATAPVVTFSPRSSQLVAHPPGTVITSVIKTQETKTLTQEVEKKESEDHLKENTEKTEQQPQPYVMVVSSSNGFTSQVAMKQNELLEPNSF
sequence,measurement,setting,value
TATGTC,binding signal,[1],"1.05 fold enrichment (6-mer frequency, TF over GST control)"
same,binding signal,[2],"1.05 fold enrichment (6-mer frequency, TF over GST control)"
same,binding signal,[3],"1.17 fold enrichment (6-mer frequency, TF over GST control)"
same,binding signal,[4],"1.08 fold enrichment (6-mer frequency, TF over GST control)"
same,binding signal,[5],"1.11 fold enrichment (6-mer frequency, TF over GST control)"
same,binding signal,[6],"1.02 fold enrichment (6-mer frequency, TF over GST control)"
same,binding signal,[7],"1.06 fold enrichment (6-mer frequency, TF over GST control)"
same,binding signal,[8],"1.16 fold enrichment (6-mer frequency, TF over GST control)"
same,binding signal,[9],"1.14 fold enrichment (6-mer frequency, TF over GST control)"
same,binding signal,[10],"1.07 fold enrichment (6-mer frequency, TF over GST control)"
